Measured values reported in PubChem BioAssay AID1159580 (chemical genetic matrix, 2015).
About 2,000 (36%) of roughly 5,500 compounds were called active. Another 18% or so got no clear call; they are omitted. Rule as the data show it: active = normalized growth mostly below about 0.91 (no sharp cut-off); inconclusive = no clear call, values can overlap the other calls; inactive = mostly above about 0.92. This is one part of the list.

Assay: chemical genetic growth profiling, strain panel (AID 1159580);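 also: tested at 20 µM; growth read once vehicle control cultures reached saturation at 30 °C; 1 = growth at the plate median or of vehicle wells; lower values mean less growth of the strain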
Details: growth OD

Measured: normalized growth

CO[C@@H]1[C@@H](OC(N)=O)[C@@H](O)[C@H](Oc2ccc3c(O)c(NC(=O)c4ccc(O)c(CC=C(C)C)c4)c(=O)oc3c2C)OC1(C)C
active: S. cerevisiae deletion strains, locus YKL068W, hits give low values 0.925 | S. cerevisiae deletion strains, locus YLR113W, strain HOG1, hits give low values 0.793
inactive: S. cerevisiae deletion strains, locus YJR043C, strain POL32, hits give low values 1 | S. cerevisiae deletion strains, locus YJR066W, strain TOR1, hits give low values 0.896 | S. cerevisiae deletion strains, locus YJR075W, strain HOC1, hits give low values 1.02 | S. cerevisiae deletion strains, locus YKL009W, strain mrt4, hits give low values 0.96 | S. cerevisiae deletion strains, locus YKL085W, strain MDH1 (second series), hits give low values 0.949 | S. cerevisiae deletion strains, locus YKL085W, strain MDH1, hits give low values 0.949 | S. cerevisiae deletion strains, locus YKL160W, strain elf1, hits give low values 1.03 | S. cerevisiae deletion strains, locus YKL190W, strain CNB1, hits give low values 0.993 | S. cerevisiae deletion strains, locus YKR001C, strain vps1, hits give low values 0.99 | S. cerevisiae deletion strains, locus YKR026C, strain gcn3, hits give low values 1.04 | S. cerevisiae deletion strains, locus YKR091W, strain srl3, hits give low values 1.03 | S. cerevisiae deletion strains, locus YLL001W, strain dnm1, hits give low values 1.04 | S. cerevisiae deletion strains, locus YLL026W, hits give low values 1.04 | S. cerevisiae deletion strains, locus YLL041C, strain sdh2, hits give low values 1.02 | S. cerevisiae deletion strains, locus YLR027C, strain aat2, hits give low values 1.03 | S. cerevisiae deletion strains, locus YLR039C, strain RIC1, hits give low values 0.962 | S. cerevisiae deletion strains, locus YLR058C, strain SHM2, hits give low values 1.01 | S. cerevisiae deletion strains, locus YLR102C, strain apc9, hits give low values 0.993 | S. cerevisiae deletion strains, locus YLR221C, strain rsa3, hits give low values 1.02 | S. cerevisiae deletion strains, locus YLR258W, strain gsy2, hits give low values 1.03 | S. cerevisiae deletion strains, locus YLR262C, strain YPT6 (second series), hits give low values 1.02 | S. cerevisiae deletion strains, locus YLR262C, strain YPT6, hits give low values 0.968 | S. cerevisiae deletion strains, locus YLR268W, strain sec22, hits give low values 0.955 | S. cerevisiae deletion strains, locus YLR320W, strain mms22, hits give low values 1.04 | S. cerevisiae deletion strains, locus YLR330W, strain CHS5, hits give low values 1.03 | S. cerevisiae deletion strains, locus YLR342W, strain FKS1 (second series), hits give low values 1.04 | S. cerevisiae deletion strains, locus YLR342W, strain FKS1, hits give low values 1.03 | S. cerevisiae deletion strains, locus YLR357W, strain rsc2, hits give low values 1.05 | S. cerevisiae deletion strains, locus YLR370C, strain arc18, hits give low values 1.03 | S. cerevisiae deletion strains, locus YLR371W, strain rom2, hits give low values 0.979 | S. cerevisiae deletion strains, locus YLR384C, strain iki3, hits give low values 1.04 | S. cerevisiae deletion strains, locus YLR418C, strain cdc73, hits give low values 1 | S. cerevisiae deletion strains, locus YML016C, strain PPZ1, hits give low values 1.02 | S. cerevisiae deletion strains, locus YML032C, strain rad52, hits give low values 0.99 | S. cerevisiae deletion strains, locus YML120C, strain ndi1, hits give low values 1.02 | S. cerevisiae deletion strains, locus YML124C, strain tub3, hits give low values 1 | S. cerevisiae deletion strains, locus YMR058W, strain fet3, hits give low values 1.03 | S. cerevisiae deletion strains, locus YMR078C, strain ctf18, hits give low values 0.997 | S. cerevisiae deletion strains, locus YMR125W, strain sto1, hits give low values 1.02 | S. cerevisiae deletion strains, locus YMR129W, hits give low values 1.03 | S. cerevisiae deletion strains, locus YMR205C, strain PFK2, hits give low values 1.05 | S. cerevisiae deletion strains, locus YMR223W, strain ubp8, hits give low values 1.03 | S. cerevisiae deletion strains, locus YMR231W, strain pep5, hits give low values 1.03 | S. cerevisiae deletion strains, locus YMR307W, strain GAS1, hits give low values 1.02 | S. cerevisiae deletion strains, locus YNL067W, strain RPL9B, hits give low values 0.989 | S. cerevisiae deletion strains, locus YNL071W, strain lat1, hits give low values 1.04 | S. cerevisiae deletion strains, locus YNL128W, strain TEP1, hits give low values 0.945 | S. cerevisiae deletion strains, locus YNL183C, strain NPR1, hits give low values 0.847 | S. cerevisiae deletion strains, locus YNL209W, strain ssb2, hits give low values 1.04 | S. cerevisiae deletion strains, locus YNL233W, strain BNI4, hits give low values 1.02 | S. cerevisiae deletion strains, locus YNL248C, strain rpa49, hits give low values 1.02 | S. cerevisiae deletion strains, locus YNL250W, strain rad50, hits give low values 0.956 | S. cerevisiae deletion strains, locus YNL271C, strain bni1, hits give low values 0.986 | S. cerevisiae deletion strains, locus YNL298W, strain CLA4, hits give low values 0.997 | S. cerevisiae deletion strains, locus YNL307C, strain MCK1, hits give low values 0.991 | S. cerevisiae deletion strains, locus YNL322C, strain KRE1 (second series), hits give low values 1.01 | S. cerevisiae deletion strains, locus YNR049C, strain mso1, hits give low values 1.04 | S. cerevisiae deletion strains, locus YNR052C, strain pop2, hits give low values 0.978 | S. cerevisiae deletion strains, locus YOL006C, strain TOP1, hits give low values 0.965 | S. cerevisiae deletion strains, locus YOL012C, strain htz1 1 | S. cerevisiae deletion strains, locus YOL147C, strain pex11, hits give low values 1.01 | S. cerevisiae deletion strains, locus YOR001W, strain rrp6, hits give low values 0.979 | S. cerevisiae deletion strains, locus YOR061W, strain CKA2, hits give low values 1.01 | S. cerevisiae deletion strains, locus YOR069W, strain VPS5, hits give low values 1.01 | S. cerevisiae deletion strains, locus YOR070C, strain gyp1, hits give low values 1.03 | S. cerevisiae deletion strains, locus YOR080W, strain dia2, hits give low values 1.04 | S. cerevisiae deletion strains, locus YOR083W, strain WHI5, hits give low values 1.03 | S. cerevisiae deletion strains, locus YOR106W, strain vam3, hits give low values 1.02 | S. cerevisiae deletion strains, locus YOR136W, strain idh2, hits give low values 1 | S. cerevisiae deletion strains, locus YOR144C, strain elg1, hits give low values 1 | S. cerevisiae deletion strains, locus YOR184W, strain ser1, hits give low values 0.987 | S. cerevisiae deletion strains, locus YOR231W, strain MKK1, hits give low values 0.882 | S. cerevisiae deletion strains, locus YOR265W, strain rbl2, hits give low values 1.02 | S. cerevisiae deletion strains, locus YOR270C, strain vph1, hits give low values 0.927 | S. cerevisiae deletion strains, locus YOR290C, strain snf2, hits give low values 1.05 | S. cerevisiae deletion strains, locus YOR316C, strain cot1, hits give low values 0.987 | S. cerevisiae deletion strains, locus YPL051W, strain arl3, hits give low values 1.05 | S. cerevisiae deletion strains, locus YPL055C, strain LGE1, hits give low values 0.991 | S. cerevisiae deletion strains, locus YPL078C, strain atp4, hits give low values 1.02 | S. cerevisiae deletion strains, locus YPL106C, strain sse1, hits give low values 1.05 | S. cerevisiae deletion strains, locus YPL240C, strain hsp82, hits give low values 1.02 | S. cerevisiae deletion strains, locus YPL256C, strain CLN2, hits give low values 0.861 | S. cerevisiae deletion strains, locus YPR119W, strain clb2, hits give low values 1.01 | S. cerevisiae deletion strains, locus YPR141C, strain kar3, hits give low values 0.962 | S. cerevisiae deletion strains, locus YPR163C, strain tif3, hits give low values 0.996 | S. cerevisiae deletion strains, locus YPR167C, strain met16, hits give low values 0.999 | S. cerevisiae deletion strains, strain wtn01, hits give low values 0.984 | S. cerevisiae strains, strain wild type, hits give low values 1.02
